This note sets out measurements from the supplement of paper PMC6609913.

The assay relates to V-C8 (BRCA2-deficient hamster cells). In words: normalised cell viability (fraction of plate median); higher = more viable cells (less toxic). The settings on record: 5 µM. Put shortly: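 BRCA2-deficient hamster V-C8 cells and BRCA2-restored V-C8 cells were plated in 96-well plates, and library drugs were added 24 h later at 5 μM in 100 μl medium. Exposure lasted 3 days in screen 1 and 6 days in screen 2, next to solvent-only wells. Viability was then read by resazurin assay, median-plate normalised and averaged across triplicate wells.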

Structures can show the parent of a compound that is named as a salt. ± gives the standard deviation of the averaged measurements. Over roughly 1,300 compounds, “normalised cell viability” has its median near 1; the lowest 2% begin near 0.14. Many of the other results were omitted from the sample, so the lowest values are more common in it than they were.

`c1ccc2c(c1)CCCc1cc(NCCN3CCOCC3)nnc1-2` yielded a normalised cell viability (treatment time: 3 days) of 0.351 ± 0.016 and a normalised cell viability (treatment time: 6 days) of 0.496 ± 0.056.

With `COc1cccc2c1C(=O)c1c(O)c3c(c(O)c1C2=O)C[C@@](O)(C(=O)CO)C[C@@H]3O[C@H]1C[C@H](N)[C@H](O)[C@H](C)O1` [Doxorubicin hydrochloride], the normalised cell viability runs as follows: (treatment time: 3 days) 0.127 ± 0.0054; (treatment time: 6 days) 0.113 ± 0.0072.

In turn, `CCCC(=O)Nc1ncnc2c1ncn2[C@@H]1O[C@@H]2COP(=O)(O)O[C@H]2[C@H]1OC(=O)CCC` [Bucladesine sodium salt] yielded a normalised cell viability (treatment time: 3 days) of 0.995 ± 0.021 and a normalised cell viability (treatment time: 6 days) of 1.04 ± 0.014.

Consider `CCCCc1nc(Cl)c(CO)n1Cc1ccc(-c2ccccc2-c2nnn[nH]2)cc1` [Losartan], for which the normalised cell viability was 1.019 ± 0.0051 (treatment time: 3 days) and 1.052 ± 0.0052 (treatment time: 6 days).

As to `CC(C)OC(=O)CCC/C=C\C[C@@H]1[C@@H](CC[C@@H](O)CCc2ccccc2)[C@H](O)C[C@@H]1O` [Latanoprost], the normalised cell viability runs as follows: (treatment time: 3 days) 1.13 ± 0.11; (treatment time: 6 days) 1.05 ± 0.041.

As for `CN(C)[C@@H]1C(O)=C(C(N)=O)C(=O)[C@@]2(O)C(O)=C3C(=O)c4c(O)cccc4[C@@](C)(O)[C@H]3[C@H](O)[C@@H]12` [Oxytetracycline dihydrate], the normalised cell viability runs as follows: (treatment time: 3 days) 0.991 ± 0.015; (treatment time: 6 days) 0.945 ± 0.05.

For `C=C(NC(=O)C(=C)NC(=O)c1csc(C2=N[C@@H]3c4csc(n4)[C@H]4NC(=O)c5csc(n5)[C@H]([C@](C)(O)[C@@H](C)O)NC(=O)[C@H]5CSC(=N5)/C(=C/C)NC(=O)[C@H]([C@@H](C)O)NC(=O)c5csc(n5)[C@]3(CC2)NC(=O)[C@H](C)NC(=O)C(=C)NC(=O)[C@H](C)NC(=O)[C@H]([C@@H](C)CC)N[C@@H]2C=Cc3c([C@H](C)O)cc(nc3[C@H]2O)C(=O)O[C@@H]4C)n1)C(N)=O` [Thiostrepton], the normalised cell viability by setting is: (treatment time: 3 days) 0.14 ± 0.011; (treatment time: 6 days) 0.126 ± 0.0091.

For the molecule `Nc1c2c(nc3ccccc13)CCCC2` [Tacrine hydrochloride], the normalised cell viability is 0.984 ± 0.031 (treatment time: 3 days) and 1.1 ± 0.049 (treatment time: 6 days).

As to `Cc1c(Nc2ncccc2C(=O)O)cccc1C(F)(F)F` [Flunixin meglumine], the normalised cell viability (treatment time: 3 days) turned out to be 1.1 ± 0.11 and the normalised cell viability (treatment time: 6 days) is 1.03 ± 0.037.

Turning to `CC(CCc1ccc(O)cc1)NCCc1ccc(O)c(O)c1` (configuration not stated) [Dobutamine hydrochloride], the normalised cell viability is, setting by setting: (treatment time: 3 days) 1.01 ± 0.031; (treatment time: 6 days) 0.976 ± 0.027.

With `COc1cccc2c1C(=O)c1c(O)c3c(c(O)c1C2=O)C[C@@](O)(C(=O)CO)C[C@@H]3O[C@H]1C[C@H](N)[C@@H](O)[C@H](C)O1` [Epirubicin hydrochloride], the normalised cell viability runs as follows: (treatment time: 3 days) 0.123 ± 0.013; (treatment time: 6 days) 0.163 ± 0.016.

For `CN1C2CCCC1CC(NC(=O)c1nn(C)c3ccccc13)C2` (configuration not stated) [Granisetron], the normalised cell viability by setting is: (treatment time: 3 days) 0.973 ± 0.092; (treatment time: 6 days) 1.03 ± 0.051.

For `COc1c(O[C@@H]2O[C@H](CO)[C@@H](O)[C@H](O)[C@H]2O)cc2c(c1OC)-c1ccc(SC)c(=O)cc1[C@@H](NC(C)=O)CC2` [Thiocolchicoside], the normalised cell viability came to 1.22 ± 0.36 (treatment time: 3 days) and 0.97 ± 0.017 (treatment time: 6 days).

In the case of `CN[C@@H]1[C@@H](O[C@H]2O[C@H](CO)[C@@H](N)[C@H](O)[C@H]2O)OC2C[C@@H](N)[C@@H](O[C@H]3[C@H](O)[C@@H](O)[C@H](N)C[C@@H]3N)OC2[C@@H]1O` (some centres not stated) [Apramycin], the normalised cell viability was 0.995 ± 0.057 (treatment time: 3 days) and 1.03 ± 0.019 (treatment time: 6 days).

In the case of `CC(=O)[C@@]12O[C@](C)(c3ccccc3)O[C@@H]1C[C@H]1[C@@H]3CCC4=CC(=O)CC[C@]4(C)[C@H]3CC[C@@]12C` [Algestone acetophenide], the normalised cell viability runs as follows: (treatment time: 3 days) 0.915 ± 0.05; (treatment time: 6 days) 0.945 ± 0.094.

Take `C[n+]1ccccc1/C=N/O` [Pralidoxime chloride]: the normalised cell viability runs as follows: (treatment time: 3 days) 1.03 ± 0.029; (treatment time: 6 days) 1.02 ± 0.06.

`CCN(CC)CCOC(=O)C(c1ccccc1)C1CCCCC1` (configuration not stated) [Drofenine hydrochloride] registered a normalised cell viability (treatment time: 3 days) of 1.02 ± 0.038 and a normalised cell viability (treatment time: 6 days) of 1.02 ± 0.07.

Turning to `CN(C)CCN1C(=O)c2ccccc2N(C)c2ccccc21` [Dibenzepine hydrochloride], the normalised cell viability stood at 0.191 ± 0.011 (treatment time: 3 days) and 0.215 ± 0.0073 (treatment time: 6 days).

With `Clc1ccccc1CN1CCc2sccc2C1` [Ticlopidine hydrochloride], the normalised cell viability (treatment time: 3 days) came out at 1.1 ± 0.032 and the normalised cell viability (treatment time: 6 days) came out at 1.08 ± 0.064.

With `C[C@@H]1NC(=O)NC1=O` [Methylhydantoin-5-(L)], the normalised cell viability is 1 ± 0.089 (treatment time: 3 days) and 1.07 ± 0.013 (treatment time: 6 days).

Take `CC[C@]12CCCN3CCc4c(n(c5ccccc45)C(=O)C1)[C@@H]32` [Eburnamonine (-)]: the normalised cell viability was 0.362 ± 0.016 (treatment time: 3 days) and 0.643 ± 0.11 (treatment time: 6 days).

`CN1CCN(c2c(F)cc3c(=O)c(C(=O)O)cn(CCF)c3c2F)CC1` [Fleroxacin]: the normalised cell viability runs as follows: (treatment time: 3 days) 0.982 ± 0.046; (treatment time: 6 days) 0.977 ± 0.051.

On to `Cn1c(=O)c2c(ncn2CCO)n(C)c1=O` [Etofylline], for which the normalised cell viability is, setting by setting: (treatment time: 3 days) 1.03 ± 0.052; (treatment time: 6 days) 0.996 ± 0.039.

Regarding `CCN(CC)CCN[C@@H](C(=O)OCCC(C)C)c1ccccc1` [Camylofine chlorhydrate], the normalised cell viability is, setting by setting: (treatment time: 3 days) 1.07 ± 0.065; (treatment time: 6 days) 0.978 ± 0.027.

For the molecule `COC(=O)Nc1nc2cc(C(=O)c3cccs3)ccc2[nH]1` [Nocodazole], the normalised cell viability by setting is: (treatment time: 3 days) 0.147 ± 0.0062; (treatment time: 6 days) 0.128 ± 0.004.

As for `CCCNC(C)(C)COC(=O)c1ccccc1` [Meprylcaine hydrochloride], the normalised cell viability by setting is: (treatment time: 3 days) 1 ± 0.042; (treatment time: 6 days) 1.25 ± 0.47.

On to `CCCOc1ccc2[nH]c(NC(=O)OC)nc2c1` [Oxibendazol], for which the normalised cell viability reads like this: (treatment time: 3 days) 0.185 ± 0.0067; (treatment time: 6 days) 0.183 ± 0.0049.

On to `Cc1ccnc2c1NC(=O)c1cccnc1N2C1CC1` [Nevirapine], for which the normalised cell viability is, setting by setting: (treatment time: 3 days) 0.942 ± 0.023; (treatment time: 6 days) 0.994 ± 0.039.

As to `NC1CCN(c2nc3c(cc2F)c(=O)c(C(=O)O)cn3-c2ccc(F)cc2F)C1` (configuration not stated) [Tosufloxacin hydrochloride], the normalised cell viability runs as follows: (treatment time: 3 days) 1.01 ± 0.048; (treatment time: 6 days) 1.08 ± 0.024.

As for `N#Cc1ccc(C2CCCc3cncn32)cc1` (stereo not drawn) [Fadrozole hydrochloride], the normalised cell viability (treatment time: 3 days) was 1.01 ± 0.087 and the normalised cell viability (treatment time: 6 days) turned out to be 0.97 ± 0.079.

Regarding `C#C[C@]1(O)CC[C@H]2[C@@H]3CCc4cc(OC)ccc4[C@H]3CC[C@@]21C` [Ethynylestradiol 3-methyl ether], the normalised cell viability stood at 0.844 ± 0.02 (treatment time: 3 days) and 0.886 ± 0.17 (treatment time: 6 days).

Consider `COC(=O)Nc1nc2cc([S+]([O-])c3ccccc3)ccc2[nH]1` (stereo not drawn) [Oxfendazol], for which the normalised cell viability is 0.712 ± 0.076 (treatment time: 3 days) and 0.775 ± 0.014 (treatment time: 6 days).

`CCCCC(CC)CNC(=N)NC(=N)NCCCCCCNC(=N)NC(=N)NCC(CC)CCCC` (configuration not stated) [Alexidine dihydrochloride]: the normalised cell viability (treatment time: 3 days) turned out to be 0.124 ± 0.0044 and the normalised cell viability (treatment time: 6 days) amounted to 0.132 ± 0.0043.

For `Cc1cc(-n2c(=O)[nH]c(=O)n(C)c2=O)ccc1Oc1ccc(SC(F)(F)F)cc1` [Toltrazuril], the normalised cell viability was determined as 1.07 ± 0.044 (treatment time: 3 days) and 1 ± 0.073 (treatment time: 6 days).

Regarding `Cc1nccn1CC1CCc2c(c3ccccc3n2C)C1=O` (stereo not drawn) [Ondansetron Hydrochloride], the normalised cell viability (treatment time: 3 days) came to 1.07 ± 0.04 and the normalised cell viability (treatment time: 6 days) was found to be 1.1 ± 0.082.

Regarding `CC(=C(CCO)SSCC1CCCO1)N(C=O)Cc1cnc(C)nc1N` (stereo in doubt) [Fursultiamine Hydrochloride], the normalised cell viability runs as follows: (treatment time: 3 days) 1.03 ± 0.025; (treatment time: 6 days) 1.03 ± 0.0084.
